TrxR1 substrate: qHTS Assay for Substrates of Mammalian Selenoprotein Thioredoxin Reductase 1 (TrxR1): qHTS; purified TrxR1 substrate turnover, NADPH consumption readout; 390,000 compounds, 0.01% hits; Thioredoxin reductase 1, cytoplasmic (Rattus norvegicus), O89049; AID 588456, 2011; Potency, µM (series often up to 114 µM); also: nearly all actives have a fitted effect of over 50% in size
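Rat TrxR1, dispensed at 90 nM, was prereduced with 400 uM NADPH (final) for 5 min at ~22 deg C, then incubated with compound 15 min before 400 uM selenite. A first-read NADPH fluorescence drop versus no-compound background flagged substrates.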
Eya2 inh: qHTS Assay for Inhibitors of the Phosphatase Activity of Eya2 | Potency, µM (series often up to 76.9 µM), most hits filed as inhibitors | AID 488837, 2010 | 330,000 compounds, 0.006% hits | recombinant Eya2, OMFP fluorescence dephosphorylation (OMFP is methylfluorescein phosphate) | Protein phosphatase EYA2 (Homo sapiens), O00167
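Eya2 (0.2 uM) preincubated 10 min at ambient with compound, then OMFP substrate added at 50 uM; 10 min reaction in 50 mM HEPES pH 7.5, 50 mM NaCl, 5 uM MgCl2, 0.05% BSA, 1 mM DTT. Fluorescence read at Ex 485/Em 525 nm.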
TrxR1 inh-1: qHTS Assay for Inhibitors of Mammalian Selenoprotein Thioredoxin Reductase 1 (TrxR1): qHTS; Potency, µM (highest dose often 114 µM), most hits filed as inhibitors; AID 588453, 2011; recombinant rTrxR1, NADPH fluorescence consumption, selenite substrate; 390,000 compounds, 1% hits; Thioredoxin reductase 1, cytoplasmic (Rattus norvegicus), O89049; also: nearly all actives have a fitted effect of over 65% in size
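Rat TrxR1 (90 nM in the dispensed reagent) was pre-reduced with 400 uM NADPH for 5 min at room temperature, then incubated with compound for 15 min. After 400 uM selenite was added, NADPH fluorescence (Ex 340/Em 450 nm) was followed for 8 min.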
mIDH1 inhibitor: qHTS for Inhibitors of mutant isocitrate dehydrogenase 1 (IDH1): qHTS; Isocitrate dehydrogenase [NADP] cytoplasmic (Homo sapiens), O75874; IDH1-R132H enzyme, NADPH consumption, diaphorase/resazurin fluorescence; Potency, µM (titrated, usually from 76.6 µM), hits mostly inhibitors; 390,000 compounds, 0.093% hits; AID 602179, 2012; also: nearly all actives have a fitted effect of over 65% in size
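IDH1-R132H (0.5 ug/mL) preincubated 30 min with compound, then NADPH (0.016 mM) and alpha-KG (2 mM) added; 80 min at RT, pH 7.5. Remaining NADPH coupled via diaphorase/resazurin to fluorescence (540/590 nm); concentration-response curves normalized to no-enzyme control.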
Coupling enz: qHTS Assay for Inhibitors of Fructose-1,6-bisphosphate Aldolase from Giardia Lamblia: Coupling assay counterscreen; coupling enzyme system counterscreen, AmpLite Red fluorescence; activity change, negative = inhibition, % at 58.2 µM, hits read low; 290,000 compounds, 0.67% hits; AID 2472, 2010; in the data active = activity change below about -30%
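Fluorescence at 525 nm excitation and 598 nm emission measured inhibition of the coupled detection system without aldolase. Compounds (at 57.5 uM final) were preincubated 10 min at room temperature with coupling enzyme reagent before a 20 min substrate/AmpLite Red step.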
TRb-SRC2 inh: Protein Interaction Secondary Assay for Inhibitors of the Interaction of Thyroid Hormone Receptor and Steroid Receptor Coregulator 2, Alpha Screen; shares compounds with TrxR1 inh-1; AlphaScreen TRb LBD-SRC2 peptide binding, luminescence; Potency, µM; 30 compounds, 50% hits; AID 2444, 2010; calls by dose curve
HepG2 viability: Cell Viability Secondary Assay for Inhibitors of the Interaction of Thyroid Hormone Receptor and Steroid Receptor Coregulator 2; shares compounds with TrxR1 inh-1; HepG2 viability, ATP luminescence (CellTiter-Glo), 72 h; 40 compounds, 50% hits; AID 2447, 2010; Potency, µM; calls by dose curve
AR SRC2 FP: Androgen Receptor Selectivity Assay for Inhibitors of the Interaction of Thyroid Hormone Receptor and Steroid Receptor Coregulator 2; shares compounds with TrxR1 inh-1; AR-LBD Tx-SRC2-3 fluorescence polarization, 3 h; calls only; 25 tested, under 10 active; AID 2448, 2010; call rule not given here
PPARg-DRIP2 inh: PPAR gamma Selectivity Assay For Inhibitors of the Interaction of Thyroid Hormone Receptor and Steroid Receptor Coregulator 2; shares compounds with TrxR1 inh-1; PPARg LBD / Texas Red DRIP-2 peptide, fluorescence polarization, 3 h; Potency, µM; 25 tested, under 10 active; AID 2449, 2010; calls by dose curve
VDR SRC2 FP: Vitamin D Receptor Selectivity Assay for Inhibitors of the Interaction of Thyroid Hormone Receptor and Steroid Receptor Coregulator 2 | shares compounds with TrxR1 inh-1 | VDR LBD/SRC2-3 peptide, fluorescence polarization, 3 h | Potency, µM | 25 tested, under 10 active | AID 2455, 2010; calls by dose curve
TRb SRC2 FluoFP: Secondary Confirmation Assay for Inhibitors of the Interaction of Thyroid Hormone Receptor and Steroid Receptor Coregulator 2, Fluorescein Fluoroprobe | TRb LBD / fluorescein-SRC2 peptide, fluorescence polarization | 20 tested, under 10 active | AID 2487, 2010 | shares compounds with TrxR1 inh-1 | Potency, µM; call rule not given here
GR inh: qHTS Assay for Inhibitors of Mammalian Selenoprotein Thioredoxin Reductase 1 (TrxR1): Counterassay in Glutathione Reductase (GR) | shares compounds with TrxR1 inh-1 | purified GR, DTNB reduction absorbance 405 nm kinetic | activity change, negative = inhibition, % at 57.1 µM | 55 tested, under 10 active
TrxR1 inh-2: qHTS Assay for Inhibitors of Mammalian Selenoprotein Thioredoxin Reductase 1 (TrxR1): Hit Validation in Primary Screen; AID 652023, 2013; 55 compounds, 50% hits; shares compounds with TrxR1 inh-1; recombinant TrxR1, NADPH fluorescence consumption, selenite substrate; Potency, µM, most hits filed as inhibitors
TrxR1 insulin MOA: qHTS Assay for Inhibitors of Mammalian Selenoprotein Thioredoxin Reductase 1 (TrxR1): Insulin MOA Assay. Potency, µM. AID 652037, 2013. TrxR1 Trx-coupled insulin reduction, NADPH absorbance 340 nm. 55 compounds, 20% hits. shares compounds with TrxR1 inh-1;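 active = compounds with a measured potency under 100 micromolar; inconclusive = filed, but no rule given; inactive = potency at or above that, or unmeasurable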
TrxR1 inh-3: qHTS Assay for Inhibitors of Mammalian Selenoprotein Thioredoxin Reductase 1 (TrxR1): DTNB Assay | shares compounds with TrxR1 inh-1 | purified TrxR1, DTNB reduction, A412 | Potency, µM | 55 compounds, 90% hits | AID 652256, 2013;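 active = a half-inhibiting concentration could be measured and was below 100 µM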
Hits are given with their value; 0 = inactive; ? = inconclusive; - = not tested or not shown. Compounds with a hit are over-represented: about 1.5% of the library has one in this group of screens. Unless noted, calls follow the shape of the dose curve; as a rule, active = well fitted curve in the direction sought with a large enough effect; inconclusive = small, poorly fitted or top-dose-only effect, or another doubt; inactive = no such curve, though single readings can be large; an effect the other way counts as inactive or inconclusive.

SMILES	TrxR1 substrate	Eya2 inh	TrxR1 inh-1	mIDH1 inhibitor	Coupling enz	TRb-SRC2 inh	HepG2 viability	AR SRC2 FP	PPARg-DRIP2 inh	VDR SRC2 FP	TRb SRC2 FluoFP	others
Cc1ccc(CN2[C@H]3CCCC[C@@H]3OCCS2(=O)=O)cc1	0	-	0	-	-	-	-	-	-	-	-
CC(=O)c1cccc(NC(=O)C(C)OC(=O)c2ccc(S(C)(=O)=O)c([N+](=O)[O-])c2)c1 (centres undefined)	0	-	7.08µM	-	-	39.9µM	?	0	?	?	61.9µM
CS(=O)(=O)c1ccc(C(=O)OCC(=O)Nc2ccc(OC(F)(F)F)cc2)cc1[N+](=O)[O-]	0	-	3.55µM	-	-	16.7µM	0	0	0	0	0
CS(=O)(=O)c1ccc(C(=O)OCC(=O)N2CCOCC2)cc1[N+](=O)[O-]	-	-	-	-	-	-	0	-	-	-	-
O=c1c(Cl)c(Cl)cnn1Cc1nnc(-c2ccc(Cl)cc2)o1	0	0	7.08µM	0	0	-	-	-	-	-	-	GR inh=0;TrxR1 inh-2=8.44;TrxR1 insulin MOA=0;TrxR1 inh-3=3.44µM
CS(=O)(=O)c1ccc(C(=O)OCC(=O)N2Cc3ccccc3C2)cc1[N+](=O)[O-]	-	-	-	-	-	-	19.9µM	-	-	-	-
CS(=O)(=O)c1ccc(C(=O)OCC(=O)N2CC(=O)Nc3ccccc32)cc1[N+](=O)[O-]	0	-	2.82µM	-	-	10.5µM	15.6µM	0	15.1µM	63.6µM	2.8µM
NCCCN(Cc1ccc(Cl)c(Cl)c1)c1ccc(Br)cn1	0	-	0	-	-	-	-	-	-	-	-
Oc1cccc(NC(=S)Nc2ccc(SC(F)F)cc2)c1	0	0	?	0	0	-	-	-	-	-	-
Cc1cc(C)c2nccc(/C=C/c3ccc(N(C)C)cc3)c2c1	0	-	0	-	-	-	-	-	-	-	-
CCN(CC)C(=O)COC(=O)c1ccc(S(C)(=O)=O)c([N+](=O)[O-])c1	-	-	-	-	-	-	?	-	-	-	-
Cc1nnc(N/N=C/c2ccc(-c3ccccc3F)o2)n1N	0	0	0	0	0	-	-	-	-	-	-
COc1ccc(/C=C/c2ccnc3ccccc23)c(OC)c1	0	-	0	-	-	-	-	-	-	-	-
COC(=O)/C=C/c1cc(F)ccc1S(=O)(=O)Nc1ccccc1	0	-	0	-	-	-	-	-	-	-	-
CCCN1C(=O)c2ccccc2NC1c1ccc(OC)c(COc2ccc([N+](=O)[O-])c(C)c2)c1 (centres undefined)	0	-	0	-	-	-	-	-	-	-	-
CS(=O)(=O)c1ccc(C(=O)OCC(=O)Nc2cc(C(F)(F)F)ccc2Cl)cc1[N+](=O)[O-]	0	-	8.91µM	-	-	16.7µM	16.8µM	0	0	?	0

Source: PubChem BioAssay (National Center for Advancing Translational Sciences (NCATS))
